compound: C#CCNC(=O)CCSSCCC(=O)NCCc1ccc(C=O)c(C=O)c1; experiment: lysine labeling ratio R10:1 (500 µM / 50 µM probe), SILAC-ABPP in living cells; higher = lower intrinsic lysine reactivity toward the probe, active = 2 or less; settings: HeLa; probe concentrations 500 vs 50 µM
Method in brief: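 R, given per lysine, is the filtered median high-probe/low-probe MS1 peptide ratio, with the median then taken across forward and reverse replicates. Cells were living SILAC light and heavy HeLa cells in PBS at room temperature, labelled with 50 µM or 500 µM of an alkyne-tagged, disulfide-linked lysine probe. The ceiling applied is 20.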

Sequence of UniProt P07942 (P07942 whole entry): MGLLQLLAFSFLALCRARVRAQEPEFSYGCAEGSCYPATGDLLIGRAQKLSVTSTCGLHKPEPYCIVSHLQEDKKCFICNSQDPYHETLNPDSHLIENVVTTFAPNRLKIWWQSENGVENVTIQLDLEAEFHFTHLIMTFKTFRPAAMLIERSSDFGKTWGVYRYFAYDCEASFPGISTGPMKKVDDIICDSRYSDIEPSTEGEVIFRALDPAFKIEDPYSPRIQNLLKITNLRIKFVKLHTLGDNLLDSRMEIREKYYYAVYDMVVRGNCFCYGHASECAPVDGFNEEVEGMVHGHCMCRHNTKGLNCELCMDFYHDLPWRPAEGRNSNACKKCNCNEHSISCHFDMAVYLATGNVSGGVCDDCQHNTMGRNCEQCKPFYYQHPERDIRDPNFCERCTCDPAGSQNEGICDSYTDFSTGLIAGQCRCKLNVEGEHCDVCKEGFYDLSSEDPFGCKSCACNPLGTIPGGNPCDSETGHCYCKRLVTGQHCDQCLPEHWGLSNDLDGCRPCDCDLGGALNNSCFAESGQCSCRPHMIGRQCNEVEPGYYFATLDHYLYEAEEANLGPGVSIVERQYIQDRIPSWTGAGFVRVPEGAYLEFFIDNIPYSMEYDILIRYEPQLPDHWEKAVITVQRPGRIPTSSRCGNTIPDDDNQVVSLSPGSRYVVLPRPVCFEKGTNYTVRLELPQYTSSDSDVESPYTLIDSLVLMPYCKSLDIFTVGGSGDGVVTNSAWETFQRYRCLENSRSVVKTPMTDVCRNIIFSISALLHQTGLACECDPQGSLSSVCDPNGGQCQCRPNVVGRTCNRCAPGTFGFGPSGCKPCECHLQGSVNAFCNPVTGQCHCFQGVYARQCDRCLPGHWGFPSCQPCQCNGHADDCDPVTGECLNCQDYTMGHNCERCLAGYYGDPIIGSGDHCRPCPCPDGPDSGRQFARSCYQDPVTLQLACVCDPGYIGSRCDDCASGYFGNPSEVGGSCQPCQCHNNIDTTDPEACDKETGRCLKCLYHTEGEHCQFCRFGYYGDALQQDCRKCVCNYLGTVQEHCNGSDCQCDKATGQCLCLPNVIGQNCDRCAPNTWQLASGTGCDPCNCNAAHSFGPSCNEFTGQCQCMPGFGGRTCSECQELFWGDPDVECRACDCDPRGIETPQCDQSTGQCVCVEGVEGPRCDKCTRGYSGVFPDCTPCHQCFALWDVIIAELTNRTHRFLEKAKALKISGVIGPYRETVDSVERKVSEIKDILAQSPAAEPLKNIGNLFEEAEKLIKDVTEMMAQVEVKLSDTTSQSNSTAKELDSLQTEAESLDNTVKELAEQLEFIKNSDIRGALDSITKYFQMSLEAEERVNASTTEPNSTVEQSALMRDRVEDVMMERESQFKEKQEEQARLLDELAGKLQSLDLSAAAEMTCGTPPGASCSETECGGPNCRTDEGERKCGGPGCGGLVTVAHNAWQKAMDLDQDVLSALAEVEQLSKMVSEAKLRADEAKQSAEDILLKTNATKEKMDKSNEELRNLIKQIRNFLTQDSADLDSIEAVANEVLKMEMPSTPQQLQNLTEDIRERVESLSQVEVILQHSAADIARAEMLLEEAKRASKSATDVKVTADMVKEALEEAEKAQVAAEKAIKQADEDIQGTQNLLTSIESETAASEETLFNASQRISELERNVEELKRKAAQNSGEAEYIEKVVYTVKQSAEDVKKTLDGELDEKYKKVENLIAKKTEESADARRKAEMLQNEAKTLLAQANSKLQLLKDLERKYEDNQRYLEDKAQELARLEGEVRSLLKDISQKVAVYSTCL
Sequence of UniProt Q01082 (Q01082 whole entry): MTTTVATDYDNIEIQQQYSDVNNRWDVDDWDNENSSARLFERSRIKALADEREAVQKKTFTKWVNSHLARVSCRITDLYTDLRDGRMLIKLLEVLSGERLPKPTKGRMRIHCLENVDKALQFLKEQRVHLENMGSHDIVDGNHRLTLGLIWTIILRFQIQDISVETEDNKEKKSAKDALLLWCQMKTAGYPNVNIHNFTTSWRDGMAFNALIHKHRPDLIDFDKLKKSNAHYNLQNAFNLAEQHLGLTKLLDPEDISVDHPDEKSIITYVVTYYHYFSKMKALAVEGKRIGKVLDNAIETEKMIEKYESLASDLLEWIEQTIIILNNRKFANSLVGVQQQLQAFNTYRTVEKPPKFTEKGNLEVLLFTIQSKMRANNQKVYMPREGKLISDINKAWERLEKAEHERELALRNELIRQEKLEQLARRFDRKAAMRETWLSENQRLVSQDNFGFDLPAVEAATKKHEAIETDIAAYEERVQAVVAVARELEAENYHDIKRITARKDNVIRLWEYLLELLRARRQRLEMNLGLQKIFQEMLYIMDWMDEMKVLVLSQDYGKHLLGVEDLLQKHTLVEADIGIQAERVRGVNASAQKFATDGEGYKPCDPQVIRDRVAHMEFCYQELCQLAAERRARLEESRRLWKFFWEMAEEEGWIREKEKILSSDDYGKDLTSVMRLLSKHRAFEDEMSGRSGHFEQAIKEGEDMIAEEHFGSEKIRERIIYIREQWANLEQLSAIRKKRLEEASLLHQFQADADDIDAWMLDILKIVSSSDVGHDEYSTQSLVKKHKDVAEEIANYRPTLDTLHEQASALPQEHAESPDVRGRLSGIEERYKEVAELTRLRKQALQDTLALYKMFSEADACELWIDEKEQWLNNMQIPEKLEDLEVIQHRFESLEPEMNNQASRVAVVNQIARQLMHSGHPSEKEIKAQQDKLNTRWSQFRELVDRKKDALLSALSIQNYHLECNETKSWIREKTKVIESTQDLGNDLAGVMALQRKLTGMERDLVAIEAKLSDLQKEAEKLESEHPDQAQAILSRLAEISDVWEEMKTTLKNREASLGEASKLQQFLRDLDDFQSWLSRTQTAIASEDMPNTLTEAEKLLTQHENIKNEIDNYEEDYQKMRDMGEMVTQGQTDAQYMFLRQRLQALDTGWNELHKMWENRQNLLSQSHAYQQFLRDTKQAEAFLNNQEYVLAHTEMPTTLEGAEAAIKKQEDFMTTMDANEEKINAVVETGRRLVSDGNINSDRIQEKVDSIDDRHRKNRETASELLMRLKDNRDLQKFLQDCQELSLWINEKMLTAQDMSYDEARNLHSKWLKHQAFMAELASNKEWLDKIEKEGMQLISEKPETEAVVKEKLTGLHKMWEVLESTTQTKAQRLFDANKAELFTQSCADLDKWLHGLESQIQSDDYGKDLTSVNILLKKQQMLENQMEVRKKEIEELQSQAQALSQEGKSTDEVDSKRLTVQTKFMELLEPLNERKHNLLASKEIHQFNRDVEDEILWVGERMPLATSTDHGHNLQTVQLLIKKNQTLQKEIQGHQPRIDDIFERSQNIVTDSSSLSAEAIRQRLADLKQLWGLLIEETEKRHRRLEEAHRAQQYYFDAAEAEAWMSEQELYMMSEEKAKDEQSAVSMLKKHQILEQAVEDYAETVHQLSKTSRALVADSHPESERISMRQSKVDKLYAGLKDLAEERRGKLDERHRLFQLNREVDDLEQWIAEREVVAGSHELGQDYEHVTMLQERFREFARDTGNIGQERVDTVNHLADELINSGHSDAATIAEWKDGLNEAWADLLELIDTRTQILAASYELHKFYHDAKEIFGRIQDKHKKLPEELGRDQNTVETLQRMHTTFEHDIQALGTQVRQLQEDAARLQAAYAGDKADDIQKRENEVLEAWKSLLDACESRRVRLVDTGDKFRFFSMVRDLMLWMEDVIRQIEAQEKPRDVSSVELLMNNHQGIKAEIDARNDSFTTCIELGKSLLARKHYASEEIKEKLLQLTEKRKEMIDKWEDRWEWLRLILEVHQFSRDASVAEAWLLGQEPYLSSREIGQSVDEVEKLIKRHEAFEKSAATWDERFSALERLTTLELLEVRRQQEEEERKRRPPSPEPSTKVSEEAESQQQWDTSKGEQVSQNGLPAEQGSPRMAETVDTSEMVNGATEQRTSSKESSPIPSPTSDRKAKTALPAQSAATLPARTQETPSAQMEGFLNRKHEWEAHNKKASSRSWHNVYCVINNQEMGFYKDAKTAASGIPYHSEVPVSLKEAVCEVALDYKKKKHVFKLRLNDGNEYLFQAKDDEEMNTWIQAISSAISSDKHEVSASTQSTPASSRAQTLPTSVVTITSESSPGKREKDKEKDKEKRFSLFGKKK
Sequence of UniProt Q02978 (Q02978 whole entry): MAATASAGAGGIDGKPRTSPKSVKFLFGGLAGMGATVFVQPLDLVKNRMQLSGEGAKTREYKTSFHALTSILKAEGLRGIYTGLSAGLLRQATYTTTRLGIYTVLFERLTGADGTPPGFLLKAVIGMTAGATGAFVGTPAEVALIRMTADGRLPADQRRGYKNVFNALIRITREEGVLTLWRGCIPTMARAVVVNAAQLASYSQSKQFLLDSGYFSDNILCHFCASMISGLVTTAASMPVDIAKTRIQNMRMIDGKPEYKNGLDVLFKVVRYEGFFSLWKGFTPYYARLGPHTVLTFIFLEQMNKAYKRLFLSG
Sequence of UniProt P60981 (P60981 whole entry): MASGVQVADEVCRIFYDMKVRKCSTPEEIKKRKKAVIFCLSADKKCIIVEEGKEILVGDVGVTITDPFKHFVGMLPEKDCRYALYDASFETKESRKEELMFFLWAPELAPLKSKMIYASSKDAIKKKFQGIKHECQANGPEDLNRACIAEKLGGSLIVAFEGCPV
Sequence of UniProt Q99714 (Q99714 whole entry): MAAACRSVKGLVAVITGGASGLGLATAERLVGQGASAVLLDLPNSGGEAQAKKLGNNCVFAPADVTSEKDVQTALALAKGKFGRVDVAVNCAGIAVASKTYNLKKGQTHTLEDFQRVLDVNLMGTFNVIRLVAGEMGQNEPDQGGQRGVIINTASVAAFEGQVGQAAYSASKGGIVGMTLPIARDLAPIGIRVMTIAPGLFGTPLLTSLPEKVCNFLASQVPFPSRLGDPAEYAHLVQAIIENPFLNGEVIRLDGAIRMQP
Sequence of UniProt P34741 (P34741 whole entry): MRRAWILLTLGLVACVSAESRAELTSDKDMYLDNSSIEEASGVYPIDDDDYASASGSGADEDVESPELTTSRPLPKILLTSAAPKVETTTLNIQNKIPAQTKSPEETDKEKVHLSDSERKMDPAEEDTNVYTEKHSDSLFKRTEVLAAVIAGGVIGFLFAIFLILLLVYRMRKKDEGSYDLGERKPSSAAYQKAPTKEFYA

Target | lysine labeling ratio R10:1
PGAM1 (lysine site: K39) (UniProt P18669) | 3.67 (inactive)
CD46 (lysine site: K227) (UniProt P15529) | 6.48 (inactive)
ARL6IP5 (lysine site: K31) (UniProt O75915) | 0.953 (active)
GPI (lysine site: K366) (UniProt P06744) | 2.81 (inactive)
GPI (lysine site: K12) (UniProt P06744) | 0.867 (active)
SEMA3C (lysine site: K724) (UniProt Q99985) | 4.97 (inactive)
CLTA (lysine site: K242) (UniProt P09496) | 5.68 (inactive)
CCT3 (lysine site: K78) (UniProt P49368) | 4.07 (inactive)
PROCR (lysine site: K192) (UniProt Q9UNN8) | 2.15 (inactive)
SPTBN1 (lysine site: K1913) (UniProt Q01082) | 4.33 (inactive)
FAT1 (lysine site: K2562) (UniProt Q14517) | 1.58 (active)
HSD17B10 (lysine site: K105) (UniProt Q99714) | 2.63 (inactive)
RPS3A (lysine site: K46) (UniProt P61247) | 3.87 (inactive)
ITGB1 (lysine site: K72) (UniProt P05556) | 1.91 (active)
SPTBN1 (lysine site: K1021) (UniProt Q01082) | 6.62 (inactive)
UniProt Q32P28 (lysine site: K437) | 1.13 (active)
CALD1 (lysine site: K605) (UniProt Q05682) | 3.32 (inactive)
RPL3 (lysine site: K250) (UniProt P39023) | 2.54 (inactive)
UniProt P46781 (lysine site: K11) | 4.03 (inactive)
ANPEP (lysine site: K205) (UniProt P15144) | 2.56 (inactive)

Target | lysine labeling ratio R10:1
UniProt Q9NRD8 (lysine site: K530) | 6.54 (inactive)
RPLP2 (lysine site: K25) (UniProt P05387) | 2.1 (inactive)
SLC25A11 (lysine site: K57) (UniProt Q02978) | 1.95 (active)
CTTN (lysine site: K87) (UniProt Q14247) | 2.06 (inactive)
TXNRD1 (lysine site: K405) (UniProt Q16881) | 5.51 (inactive)
PSMA3 (lysine site: K65) (UniProt P25788) | 1.97 (active)
PLOD2 (lysine site: K486) (UniProt O00469) | 2.27 (inactive)
LAMB1 (lysine site: K1708) (UniProt P07942) | 3.33 (inactive)
NOTCH2 (lysine site: K1058) (UniProt Q04721) | 1.5 (active)
DSTN (lysine site: K78) (UniProt P60981) | 1.54 (active)
FOLR1 (lysine site: K41) (UniProt P15328) | 1.41 (active)
PPIA (lysine site: K49) (UniProt P62937) | 3.03 (inactive)
UniProt Q15046 (lysine site: K479) | 1.78 (active)
FH (lysine site: K80) (UniProt P07954) | 1.86 (active)
SDC2 (lysine site: K134) (UniProt P34741) | 3.52 (inactive)
CACNA2D1 (lysine site: K232) (UniProt P54289) | 3.57 (inactive)
HNRNPM (lysine site: K388) (UniProt P52272) | 6.02 (inactive)
UniProt P55145 (lysine site: K45) | 4 (inactive)
LNPEP (lysine site: K624) (UniProt Q9UIQ6) | 0.72 (active)
LAMB1 (lysine site: K1778) (UniProt P07942) | 1.01 (active)
